Records with an inconclusive call do not appear. A call without a number means that no potency is given here. A number with no mark means an inactive call. Active and inactive are the calls of the source. Calls come from the whole dose curve; as a rule, active = well fitted inhibition curve with a large enough effect; inconclusive = small, poorly fitted or top-dose-only effect; inactive = flat fitted curve, though single readings scatter. Where a SMILES comes first, the peptide text is derived from it. [ ]: non-standard residue; d: D form. ξ: configuration not given here. ξLac(3-iPr) = CC(C)CC(O)C(=O)O; NMeV = CN[CH](C(=O)O)C(C)C; βAla = NCCC(=O)O
Each molecule was assayed against Calcium and integrin-binding protein 1 (Homo sapiens) (UniProt Q99828) (assay: Primary qHTS for Identification of Calcium Integrin Binding Protein 1 (CIB1) Competitor (AID 1508620;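 note: GST tagged CIB1 binding a fluorescein labelled alphaIIb integrin peptide tracer; top concentration of the series differs between compounds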)). Settings: CIB1-GST / FITC-alphaIIb peptide fluorescence polarization; series mostly up to 114 µM.
Sequence of Calcium and integrin-binding protein 1 (Homo sapiens) (Q99828 whole entry, looked up): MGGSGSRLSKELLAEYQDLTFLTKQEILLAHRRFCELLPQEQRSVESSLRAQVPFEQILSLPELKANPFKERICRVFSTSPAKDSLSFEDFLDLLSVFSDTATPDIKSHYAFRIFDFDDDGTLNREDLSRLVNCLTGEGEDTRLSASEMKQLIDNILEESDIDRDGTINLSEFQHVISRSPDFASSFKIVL
Description: Assay Provider: Ulhas P. Naik, PhD Sidney Kimmel Medical College Thomas Jefferson University, Philadelphia, PA Primary function of platelets is to maintain hemostasis. At the site of vascular injury, platelets adhere to adhesive proteins such as collagen and von Willebrand factor. Adherent platelets are activated and generate soluble platelet agonists such as thrombin, ADP and thromboxane A2. Following exposure of circulating platelets to these agonists, results in platelet shape change, granule secretion and activation of platelet integrin alphaIIb-beta3. Ligand binding to activated integrin alphaIIb-beta3 triggers outside-in signaling, leading to platelet aggregation, stabilization of platelet plug, and clot retraction. Upon atherosclerotic plaque rupture also causes platelet plug formation, which underlies a number of cardiovascular diseases such as myocardial infraction and stroke. A number of anti-platelet drugs such as aspirin, clopidogrel, prasugrel, vorapaxar, and eptifibatide are currently available to prevent the thrombotic complications. However, these anti-platelet agents have several limitations including inherent variability in individual responses, developing resistance, and serious bleeding side effects. For these reasons they are not suitable for long-term protection. Based on the experiences with current anti-platelet drugs, it appears that the most useful therapeutic approach is to intersect the secondary responses such as integrin outside-in signaling or recruitment of platelets by TxA2 and secreted ADP. Compounds, which can largely preserve the primary hemostatic function of platelets but inhibit secondary response will be most desired therapeutic agents for treatment of cardiovascular disease. CIB1 is a calcium integrin binding protein, which specifically interact with the alphaIIb subunit of integrin alphaIIb-beta3. Binding of CIB1 to alphaIIb regulates the outside-in signaling in platelets, which is needed for thrombus stabilization and thrombus growth. […] Therefore, we propose that discovery of a small molecule that can prevent the association of CIB1 and alphaIIb-beta3 will be a potential anti-platelet agent that can block the thrombus formation without undue effect on hemostasis. Reference: [1] Naik MU, Nigam A, Manrai P, et al. CIB1 deficiency results in impaired thrombosis: the potential role of CIB1 in outside-in signaling through integrin alpha IIb beta 3. J Thromb Haemost.
PROTOCOL TABLES SEQUENCE No. (1, 2, 3, etc.); […] (e.g., Cells, Incubation, Reagent, etc.); VALUE and DESCRIPTION. 1; Reagent; 3 uL; Protein or buffer (4/3x) 2; Compound; 46 nL; Control inhibitor / compound library 3; Time; 15 min; Room temperature incubation 4; Reagent; 1 uL; Fluorescent labeled peptide (4x) 5; Time; 1000 rpm; Centrifuge 6; Time; 15 min; Room temperature incubation 7; Detection; Ex 480/ Em 540; ViewLux Fluorescence Read NOTES (numbers refer to sequence above) 1; Protein Mixture: C1B1-GST (final concentrations of 1 uM). […] 3; Room temperature incubation. 4; Fluorescent Labeled Peptide: FITC-aIIb (final concentration of 100 nM). Sequence of alphaIIb peptide: Acetyl-[…]-FITC (purity is 95.83%). 5; Centrifuge 1000 rpm (164 g) for 15 seconds. 6; Room temperature incubation. 7; ViewLux Fluorescent Polization Read: excitation = 480(20) / emission = 540(25) S and P; FITC Dichroic mirror.
For CC(=O)O[C@H]1CC(C)(C)CC2[C@@]13[C@H](O)C[C@]1(C)[C@@]2(CCC2[C@@]4(C)CC[C@H](O[C@@H]5OC[C@H](O[C@@H]6O[C@H](CO)[C@@H](O)[C@H](O)[C@H]6O[C@@H]6OC[C@@H](O)[C@H](O)[C@H]6O)[C@H](O)[C@H]5O[C@@H]5O[C@H](CO)[C@@H](O)[C@H](O)[C@H]5O)C(C)(C)C4CC[C@]21C)O[C@@H]3O (stereo not given in full), the Potency was “inactive”.
For CCOC(=O)C(CCc1ccccc1)NC1CSC(c2cccs2)CN(CC(=O)O)C1=O (stereo not given), the Potency was “inactive”.
In the case of CC1=C2C3OC(=O)C(C)C3(O)CCC2(C)CCC1O (stereo not given), the Potency is reported as “inactive”.
For CC/C=C\CC1C(=O)C=CC1(CCCCCCCC(=O)O)OC(C)=O (stereo not given), the Potency was “inactive”.
OC[C@H]1O[C@@H](Oc2cc(O)c3c(c2)O[C@@H](c2ccc(O)cc2)[C@H](O)C3)[C@H](O)[C@@H](O)[C@@H]1O was tested, and the Potency was “inactive”.
CN(C)C1CCN(C(=O)c2ccc(NC(=O)Nc3ccc(-c4nc(N5CCOCC5)nc(N5CCOCC5)n4)cc3)cc2)CC1 was tested, and the Potency was “inactive”.
With COc1cc(/C=C/CO)cc(OC)c1O[C@@H]1O[C@H](CO[C@@H]2O[C@H](CO)[C@@H](O)[C@H](O)[C@H]2O)[C@@H](O)[C@H](O)[C@H]1O the Potency was “inactive”.
COC(=O)C1=CO[C@@H](O[C@@H]2O[C@H](CO)[C@@H](O)[C@H](O)[C@H]2O)[C@H]2[C@@H]1CC(OC)O[C@@H]2C (stereo not given in full) was tested, and the Potency was “inactive”.
CC(C)=CCC/C(C)=C/CC/C(C)=C/COC1OC(COC2OCC(OC3OCC(O)C(O)C3O)C(O)C2O)C(O)C(OC2OC(C)C(OC3OC(C)C(OC4OCC(OC5OC(C)C(O)C(O)C5O)C(O)C4O)C(O)C3O)C(O)C2O)C1O (stereo not given) was tested, and the activity change, negative = inhibition was 4.51% [at 12.4 µM].
In the case of COC(=O)C1(C)c2[nH]c3ccccc3c2CCN1C(=O)CCl (stereo not given), the Potency is reported as “inactive”.
In the case of C=C(C)C1Cc2cc(C(=O)OC3OC(CO)C(O)C(O)C3O)ccc2O1 (stereo not given), the Potency is reported as “inactive”.
With CC(C)CC1OC(=O)C2CCCN2C(=O)CCNC(=O)C(Cc2ccccc2)NC(=O)C(C(C)C)N(C)C(=O)C(C(C)C)N(C)C1=O (stereo not given) (cyclo([ξLac(3-iPr)][NMeV][NMeV]F[βAla]P); configuration not given here) the Potency was “inactive”.
Cc1ccc(NC(=O)c2ccc(CN3CC[C@H](N(C)C)C3)c(C(F)(F)F)c2)cc1Nc1nccc(-c2cncnc2)n1 was tested, and the Potency was “inactive”.
For CC(C)(C)NCCCNC(=O)c1cccc(Br)c1, the Potency was “inactive”.
In the case of CC(C)CCC(=O)CC1c2ccccc2C(=O)N1c1ccc2ccc(Cl)nc2n1 (stereo not given), the Potency is reported as “inactive”.
With O=C1C=CC(O)(/C=C/C(=O)OC[C@H]2O[C@@H](Oc3ccc(O)cc3)[C@H](O)[C@@H](O)[C@@H]2O)C=C1 the Potency was “inactive”.
In the case of C=C1C(=O)O[C@@H]2[C@H]1CCC(C)=C1CCC(=O)O[C@]12C, the Potency is reported as “inactive”.
COC(=O)CCC(=O)OC[C@]1(C)CCC[C@@]2(C)C3CC[C@]4(C)C=CC3(CCC12)C4 (stereo not given in full) was tested, and the Potency was “inactive”.
In the case of CO[C@H]1O[C@@H]2O[C@]3(C)CC[C@H]4[C@H](C)CC[C@@H]([C@H]1C)[C@@]24OO3, the Potency is reported as “inactive”.
C=C1C(=O)O[C@H](CCC)[C@H]1C(=O)O was tested, and the Potency was “inactive”.
In the case of Cc1c2cc(c(C(=O)O)c1C)OC1OC(C(O)C(O)C1O)C(O)C(O)C1OC(O2)C(O)C(O)C1O (stereo not given), the Potency is reported as “inactive”.
CC(O)c1cc(C(=O)N[C@@H](C)Cn2ccc(-c3ccc(C#N)c(Cl)c3)n2)n[nH]1 (stereo not given in full) was tested, and the Potency was “inactive”.
For CCOC(=O)CCN(C(=O)c1ccc2c(c1)nc(CNc1ccc(C(=N)N)cc1)n2C)c1ccccn1, the Potency was “inactive”.
With C[C@H](CCC(=O)O)[C@H]1CC[C@H]2[C@@H]3C[C@H](O)[C@@H]4C[C@H](O)CC[C@]4(C)[C@H]3CC[C@]12C the Potency was “inactive”.
With CS(=O)(=O)c1ccc(-c2nnc(/C=C/c3nnc(-c4ccc(C#N)cc4)o3)n2-c2ccccc2Cl)nc1 the Potency was “inactive”.
In the case of CC(=O)N[C@@H](C(=O)O[C@H]1CCC(C)(C)[C@@H]2CCC3=C(COC3=O)[C@@]12C)C(C)C, the Potency is reported as “inactive”.
Cn1nnc(-c2ccc(-c3ccc(N4C[C@H](CO)OC4=O)cc3F)cn2)n1 was tested, and the Potency was “inactive”.
With C=C(C)C(=O)O[C@H]1C[C@@](C)(O)C(=O)CC(O)/C(C)=C\[C@H]2OC(=O)C(=C)[C@H]12 (stereo not given in full) the Potency was “inactive”.
CC1=C(COC2OC(CO)C(O)C(O)C2O)C(C(CO)C(=O)O)CC1 (stereo not given) was tested, and the Potency was “inactive”.
For CC(C)(O[C@@H]1O[C@H](CO)[C@@H](O)[C@H](O)[C@H]1O)C(OC(=O)/C=C\c1ccc(O)cc1)C(=O)OCc1ccc(O[C@@H]2O[C@H](CO)[C@@H](O)[C@H](O)[C@H]2O)cc1 (stereo not given in full), the Potency was “inactive”.
With COC1CC(OC2CCC3(C)C(=CCC4C3C(OC(C)=O)C(OC(=O)/C=C/c3ccccc3)C3(C)C(C(C)O)CCC43O)C2)OC(C)C1OC1CC(OC)C(OC2OC(C)C(OC3OC(CO)C(O)C(O)C3O)C(OC)C2O)C(C)O1 (stereo not given) the activity change, negative = inhibition was -8.58% [at 12.4 µM].
COc1ccc(CNC(=O)c2sc3nc(C)cc(C)c3c2N)cc1 was tested, and the Potency was “inactive”.
With COc1c(C)c(OCC(O)C(C)(C)O)cc2c1COC2=O (stereo not given) the Potency was “inactive”.
In the case of C=C(CO[C@@H]1O[C@H](CO[C@@H]2OC[C@](O)(CO)[C@H]2O)[C@@H](O)[C@H](O)[C@H]1O)C1Cc2cc(C(C)=O)ccc2O1 (stereo not given in full), the Potency is reported as “inactive”.
C[C@@H]1CC[C@]2(C(=O)OC3OC(CO)C(O)C(O)C3O)CC[C@]3(C)C(=CCC4[C@@]5(C)CC[C@H](O)[C@](C)(C(=O)O)C5CC[C@]43C)C2[C@]1(C)O (stereo not given in full) was tested, and the Potency was “inactive”.
Cc1nc(NC(=O)N2CCCC2C(N)=O)sc1-c1csc(C(C)(C)C)n1 (stereo not given) was tested, and the Potency was “inactive”.
CC1(C(=O)O)CCCC2(C)C3CCC4CC3(CCC12)CC4=O (stereo not given) was tested, and the Potency was “inactive”.
With COc1c2c(c(C)c3c1C(=O)OC3)OC1(C)CC(O)C34OC(OC)(OC3(C)C)C(O)CC4(C)C1C2 (stereo not given) the Potency was “inactive”.
In the case of CC(=O)CCC1=C(C)C(O[C@@H]2O[C@H](CO)[C@@H](O)[C@H](O)[C@H]2O)C(O)CC1(C)C (stereo not given in full), the Potency is reported as “inactive”.
With C=C1C[C@]23C[C@H]1[C@@H](O)C[C@H]2[C@@]12C=C[C@H](O)[C@@](C)(C(=O)O1)[C@H]2[C@@H]3C(=O)O the Potency was “inactive”.

Source: PubChem BioAssay (NCATS)
